Laboratory results: PubChem BioAssay (Tox21)
“And” between values parts separate entries of the source, which are not always exact repeats. Identical values can stand only once. Inconclusive results are not listed. Entries that show only a call come without a potency. More than one record can exist for a structure, and the calls need not agree. The source made the active and inactive calls. Unless noted, the call rests on the fitted dose curve.

How the values were obtained:
[1] = Nuclear factor erythroid 2-related factor 2/antioxidant responsive element (Nrf2/ARE) small molecule agonists: qHTS cell viability counter screen in human keratinocytes (AID 1919968; active means well fitted curve in the direction sought with a large enough effect in the repeat runs; an effect the other way counts as inactive or inconclusive; further: nearly all actives have a fitted effect of over 55% in size)
Procedure, shortened: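 Cells of the KeratinoSens line were plated at 1,500 per well and left for 5 h before compound transfer from DMSO stocks. After a 23 h incubation (37 C, 5% CO2), CellTiter-Fluor was added. Signal was taken as fluorescence intensity 1 h later.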

[2] = Nuclear factor erythroid 2-related factor 2/antioxidant responsive element (Nrf2/ARE) small molecule agonists: luciferase reporter gene qHTS assay in human keratinocytes (AID 1919969); further: nearly all actives have a fitted effect of over 35% in size; further: potency means the concentration at half of the fitted maximal effect
[3] = target: Gonadotropin-releasing hormone receptor (Homo sapiens) (UniProt P30968); assay: Human gonadotropin-releasing hormone receptor (GnRHR) small molecule agonists, calcium flux assay in GnRHR-HEK293 cells (AID 1920063); further: nearly all actives have a fitted effect of over 35% in size
Chain of Gonadotropin-releasing hormone receptor (Homo sapiens) (P30968 whole entry, looked up): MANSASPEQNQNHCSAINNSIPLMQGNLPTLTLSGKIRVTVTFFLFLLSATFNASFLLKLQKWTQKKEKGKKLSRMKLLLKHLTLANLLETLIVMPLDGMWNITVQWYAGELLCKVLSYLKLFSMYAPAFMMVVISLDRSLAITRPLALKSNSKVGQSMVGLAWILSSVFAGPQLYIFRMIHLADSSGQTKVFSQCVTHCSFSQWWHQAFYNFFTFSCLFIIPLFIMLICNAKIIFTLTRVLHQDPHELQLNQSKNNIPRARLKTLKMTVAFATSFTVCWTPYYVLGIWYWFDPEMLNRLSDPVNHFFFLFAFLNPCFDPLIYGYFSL
Procedure, shortened: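 Compounds dissolved in DMSO are pin-transferred onto dye-loaded GnRHR-HEK293 cells, which were seeded 18 h before at 37 C/5% CO2. Calcium signal is read as fluorescence intensity at 1 s intervals for 3 min.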

[4] = target: KiSS-1 receptor (Homo sapiens) (UniProt Q969F8); assay: Human kisspeptin (KISS1R) small molecule agonists, calcium flux assay in KISS1R-HEK293 cells (AID 1920064; active means well fitted curve in the direction sought with a large enough effect in the repeat runs; an effect the other way counts as inactive or inconclusive)
Chain of KiSS-1 receptor (Homo sapiens) (Q969F8 whole entry, looked up): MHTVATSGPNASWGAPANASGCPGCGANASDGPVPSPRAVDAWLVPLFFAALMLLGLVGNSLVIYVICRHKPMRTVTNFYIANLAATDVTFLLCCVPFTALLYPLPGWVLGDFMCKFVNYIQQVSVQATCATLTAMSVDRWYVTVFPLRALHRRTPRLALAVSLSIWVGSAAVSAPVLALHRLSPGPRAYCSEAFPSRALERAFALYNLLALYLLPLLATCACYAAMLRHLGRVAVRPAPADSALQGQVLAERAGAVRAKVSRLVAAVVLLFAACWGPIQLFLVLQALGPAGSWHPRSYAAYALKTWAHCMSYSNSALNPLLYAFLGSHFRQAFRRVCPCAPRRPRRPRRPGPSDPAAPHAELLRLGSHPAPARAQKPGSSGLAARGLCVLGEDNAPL
Procedure, shortened: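 Cell line: HEK293, stable human KISS1R. Dye loading 1 h at 37 C after 18 h culture. Read: kinetic fluorescence, 480/540 nm, 3 min at 1 s intervals.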

[5] = G protein-coupled receptor (GPCR) small molecule agonists, calcium flux assay: HEK293 wild type cell line counter screen (AID 1920065)
Procedure, shortened: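 Tox21 10K compounds, 15 concentrations each in triplicate, pin-transferred in DMSO onto dye-loaded cells; kinetic read at 480/540 nm for 3 min, 1 s intervals.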

[6] = p53 small molecule agonists, cell-based qHTS assay with human liver microsomes: qHTS cell viability counter screen (AID 1963579); further: nearly all actives have a fitted effect of over 45% in size
Procedure, shortened: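 Metabolically activated exposure: compounds, human liver microsomes and NADPH (0.5 mg/mL final apiece) were added to p53RE-bla cells seeded 5 h earlier, left 16 h at 37 C, and then assessed for viability by CellTiter-Glo luminescence.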

[7] = p53 small molecule agonists, cell-based qHTS assay with rat liver microsomes: qHTS cell viability counter screen (AID 1963580); further: nearly all actives have a fitted effect of over 45% in size
Procedure, shortened: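 Rat liver microsome (0.5 mg/mL final) and NADPH (0.5 mg/mL final) co-incubation with compounds for 16 h at 37 C on HCT-116 p53RE-bla cells; cytotoxicity taken from intracellular ATP luminescence.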

[8] = p53 small molecule agonists, cell-based qHTS assay: qHTS cell viability counter screen (AID 1963581); further: nearly all actives have a fitted effect of over 45% in size
Procedure, shortened: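 ATP content measured by luminescence in HCT-116 p53RE-bla cells treated 16 h at 37 C, same wells as the reporter screen.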

[9] = target: 5-hydroxytryptamine receptor 2A (Homo sapiens) (UniProt P28223); assay: 5-hydroxytryptamine receptor 2A (HTR2A) small molecule antagonists, cell-based qHTS assay (AID 1963586); further: nearly all actives have a fitted effect of over 45% in size
Chain of 5-hydroxytryptamine receptor 2A (Homo sapiens) (P28223 whole entry, looked up): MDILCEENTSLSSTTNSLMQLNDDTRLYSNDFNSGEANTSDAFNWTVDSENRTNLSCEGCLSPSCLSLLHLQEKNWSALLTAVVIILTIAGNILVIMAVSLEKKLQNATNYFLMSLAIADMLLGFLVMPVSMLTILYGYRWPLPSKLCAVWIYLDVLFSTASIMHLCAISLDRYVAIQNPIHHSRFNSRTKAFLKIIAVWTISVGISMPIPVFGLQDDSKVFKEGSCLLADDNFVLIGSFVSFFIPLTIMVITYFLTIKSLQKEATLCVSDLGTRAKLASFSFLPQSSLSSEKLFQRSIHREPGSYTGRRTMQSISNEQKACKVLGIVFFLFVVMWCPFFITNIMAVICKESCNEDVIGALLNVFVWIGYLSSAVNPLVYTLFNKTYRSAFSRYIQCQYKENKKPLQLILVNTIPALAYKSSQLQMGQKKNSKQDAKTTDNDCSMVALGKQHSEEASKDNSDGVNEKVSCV
Procedure, shortened: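 CHO cells stably expressing human HTR2A were plated for 18 h at 37 C, then loaded with calcium dye for 1 h. Compounds were preincubated 5 min at room temperature before DOI (4 nM solution) was added. Kinetic fluorescence was read for 3 min.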

[10] = target: 5-hydroxytryptamine receptor 2A (Homo sapiens) (UniProt P28223); assay: 5-hydroxytryptamine receptor 2A (HTR2A) small molecule agonists, cell-based qHTS assay (AID 1963587); further: nearly all actives have a fitted effect of over 30% in size
Procedure, shortened: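 Kinetic calcium-flux fluorescence (2 min, 1 sec intervals) after compound addition in agonist mode. HTR2A-CHO cells were cultured 18 h, then dye-loaded 1 h at 37 C.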

[11] = target: Muscarinic acetylcholine receptor M1 (Homo sapiens) (UniProt P11229); assay: Cholinergic receptor muscarinic 1 (CHRM1) small molecule antagonists, cell-based qHTS assay (AID 1963588); further: nearly all actives have a fitted effect of over 40% in size
Chain of Muscarinic acetylcholine receptor M1 (Homo sapiens) (P11229 whole entry, looked up): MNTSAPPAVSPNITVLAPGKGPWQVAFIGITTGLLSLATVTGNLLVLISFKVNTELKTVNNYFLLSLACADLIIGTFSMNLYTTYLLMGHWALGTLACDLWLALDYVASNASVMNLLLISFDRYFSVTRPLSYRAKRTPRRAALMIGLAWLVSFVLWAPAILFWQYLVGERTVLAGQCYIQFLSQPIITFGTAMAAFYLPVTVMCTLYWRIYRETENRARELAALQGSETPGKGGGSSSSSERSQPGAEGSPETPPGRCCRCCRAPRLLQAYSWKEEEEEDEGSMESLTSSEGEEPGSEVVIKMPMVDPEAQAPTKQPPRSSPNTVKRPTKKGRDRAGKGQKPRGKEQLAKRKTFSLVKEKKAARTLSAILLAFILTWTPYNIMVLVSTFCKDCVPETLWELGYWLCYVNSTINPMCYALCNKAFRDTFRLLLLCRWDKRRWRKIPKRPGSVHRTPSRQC
Procedure, shortened: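 Compounds were tested at 15 concentrations in three independent runs. Dye-loaded CHRM1-CHO cells were exposed 5 min at room temperature before stimulation by acetylcholine added at 50nM. Intracellular calcium was read kinetically on FDSS for 3 min.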

[12] = target: Muscarinic acetylcholine receptor M1 (Homo sapiens) (UniProt P11229); assay: Cholinergic receptor muscarinic 1 (CHRM1) small molecule agonists, cell-based qHTS assay (AID 1963589); further: nearly all actives have a fitted effect of over 35% in size; further: potency means the concentration at half of the fitted maximal effect
Procedure, shortened: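 Homogeneous fluorescence calcium flux, agonist mode. Human M1-expressing CHO cells; compound dosed at 15 concentrations, three independent runs; signal sampled every 1 sec.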

[13] = cAMP Responsive Elements (CRE) small molecule agonists, cell-based qHTS assay (AID 1963590)
Procedure, shortened: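 HEK 293T cells stably bearing CRE-bla were plated at 2,000 cells per well and rested 18 h. Compounds, positive controls or DMSO were added for 3 h at 37 C. LiveBLAzer B/G substrate was then loaded for 2 h at room temperature.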

[14] = cAMP Responsive Elements (CRE) small molecule antagonists, cell-based qHTS assay (AID 1963591; active means well fitted inhibition curve with a large enough effect in the signal ratio in the repeat runs, not every such curve was filed as active; the % refers to the signal ratio)
Procedure, shortened: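 First, CRE-bla HEK293T cells settled 18 h at 37 C. Next, compound and 0.25 uM final NKH477 were applied for 3 h. Last, LiveBLAzer B/G substrate was loaded for 2 h at room temperature.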

[15] = target: Beta-2 adrenergic receptor (Homo sapiens) (UniProt P07550); assay: Adrenergic beta2 receptor (ADRB2) small molecule antagonists, cell-based qHTS assay (AID 1963592); further: series mostly up to about 92 µM; nearly all actives have a fitted effect of over 50% in size
Chain of Beta-2 adrenergic receptor (Homo sapiens) (P07550 whole entry, looked up): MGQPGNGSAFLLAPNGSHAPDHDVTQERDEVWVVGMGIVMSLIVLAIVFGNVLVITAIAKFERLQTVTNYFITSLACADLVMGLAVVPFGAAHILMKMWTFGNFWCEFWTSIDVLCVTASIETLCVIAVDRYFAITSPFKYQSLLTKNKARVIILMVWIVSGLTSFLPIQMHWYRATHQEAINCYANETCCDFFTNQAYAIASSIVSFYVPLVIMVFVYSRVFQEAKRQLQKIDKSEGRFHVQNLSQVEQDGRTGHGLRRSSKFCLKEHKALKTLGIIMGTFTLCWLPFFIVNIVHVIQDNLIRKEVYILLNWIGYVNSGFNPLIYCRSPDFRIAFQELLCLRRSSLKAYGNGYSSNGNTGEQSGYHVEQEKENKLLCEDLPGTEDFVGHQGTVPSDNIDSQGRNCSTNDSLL
Procedure, shortened: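 Assay format: CHO-ADRB2 cells, 18-20hr seeding at 37C/5% CO2, then compound plus 1nM isoproterenol agonist mix for 0.5hr RT. Homogeneous time-resolved fluorescence cAMP detection after 1hr, expressed as 665/615 nm ratio.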

[16] = target: Beta-2 adrenergic receptor (Homo sapiens) (UniProt P07550); assay: Adrenergic beta2 receptor (ADRB2) small molecule agonists, cell-based qHTS assay (AID 1963593);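 further: CHO cells stably overexpressing human ADRB2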
Procedure, shortened: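 CHO cells stably over-expressing ADRB2 were plated overnight at 37C, then dosed with compounds plus a stimulation mix containing 100uM IBMX and 25uM Ro-20-1724 for 0.5hr at room temperature. cAMP was measured by HTRF competition, 1hr.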

[17] = target: D(2) dopamine receptor (Homo sapiens) (UniProt P14416); assay: Dopamine D2 receptor (DRD2) small molecule agonists, cell-based qHTS assay (AID 1963594); further: nearly all actives have a fitted effect of over 35% in size
Chain of D(2) dopamine receptor (Homo sapiens) (P14416 whole entry, looked up): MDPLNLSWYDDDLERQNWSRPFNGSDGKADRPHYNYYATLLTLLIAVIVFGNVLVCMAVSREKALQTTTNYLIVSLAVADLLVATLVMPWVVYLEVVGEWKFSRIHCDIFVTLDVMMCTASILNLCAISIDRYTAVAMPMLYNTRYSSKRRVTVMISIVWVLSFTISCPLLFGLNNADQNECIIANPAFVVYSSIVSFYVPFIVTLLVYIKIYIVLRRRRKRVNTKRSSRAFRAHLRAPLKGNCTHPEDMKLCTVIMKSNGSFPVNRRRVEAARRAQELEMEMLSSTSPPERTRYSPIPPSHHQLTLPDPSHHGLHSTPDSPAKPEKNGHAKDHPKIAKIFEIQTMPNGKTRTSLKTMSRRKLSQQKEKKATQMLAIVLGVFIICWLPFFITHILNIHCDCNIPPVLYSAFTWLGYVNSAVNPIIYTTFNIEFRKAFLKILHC
Procedure, shortened: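 cAMP accumulation in DRD2-HEK293 cells measured by HTRF after 1 h detection; compounds added 10 min before NKH477 (200nM […]) forskolin-analogue stimulation, 30 min at room temperature, with Ro20-1724 present at 0.1 mM final.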

[18] = target: D(2) dopamine receptor (Homo sapiens) (UniProt P14416); assay: Dopamine D2 receptor (DRD2) small molecule antagonists, cell-based qHTS assay (AID 1963595; active means well fitted inhibition curve with a large enough effect in the signal ratio in the repeat runs, with a control signal flat; the % refers to the signal ratio)
Procedure, shortened: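 HEK293 cells stably expressing DRD2 were preincubated with 0.1 mM Ro20-1724, then with compound for 10 min at room temperature. Cells were stimulated with 200 nM NKH477 plus 12 nM quinpirole for 30 min, and cAMP was read by HTRF.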

Row | Structure (SMILES) | Potency [1] | Potency [2] | Potency [3] | Potency [4] | Potency [5] | Potency [6] | Potency [7] | Potency [8] | Potency [9] | Potency [10] | Potency [11] | Potency [12] | Potency [13] | Potency [14] | Potency [15] | Potency [16] | Potency [17] | Potency [18]
1 | CCC[N+]1(C)CCCCC1 | inactive | inactive | inactive | inactive | inactive | inactive | inactive | inactive | inactive | inactive | inactive | inactive | inactive | inactive | inactive | inactive | inactive | –
2 | Clc1cccc(Cl)c1Cl | inactive | inactive | inactive | inactive | inactive | inactive | inactive | inactive | inactive | inactive | inactive | inactive | inactive | inactive | inactive | inactive | inactive | –
3 | CCCC[N+]1(C)CCCCC1 | inactive | inactive | inactive | inactive | inactive | inactive | inactive | inactive | inactive | inactive | inactive | inactive | inactive | inactive | inactive | inactive | inactive | inactive
4 | CCC[N+]1(C)CCCC1 | inactive | inactive | inactive | inactive | inactive | inactive | inactive | inactive | inactive | inactive | inactive | inactive and 24.3 µM (active) and 21.9 µM (active) | inactive | inactive | inactive | inactive | inactive | inactive
5 | Clc1ccccc1Cl | inactive | inactive | inactive | inactive | inactive | inactive | inactive | inactive | inactive | inactive | inactive | inactive | inactive | inactive | inactive | inactive | inactive | inactive
6 | Cc1[nH]c(=O)n(C(C)(C)C)c(=O)c1Cl | inactive | inactive | inactive | inactive | inactive | inactive | inactive | inactive | inactive | inactive | inactive | inactive | inactive | inactive | inactive | – | inactive | inactive
7 | CC1C=[C-]C=C1.[C-]#[O+].[C-]#[O+].[C-]#[O+].[Mn] | inactive | inactive | inactive | inactive | inactive | inactive | inactive | inactive | inactive | inactive | inactive | inactive | inactive | – | inactive | inactive | inactive | inactive
8 | CC(C)c1ccc(OP(=O)(Oc2ccc(C(C)C)cc2)Oc2ccc(C(C)C)cc2)cc1 | inactive | 61.6 µM (active) and inactive and 30.6 µM (active) | inactive | inactive | inactive | inactive | inactive | inactive | inactive | inactive | inactive | inactive | – | inactive | inactive | – | inactive | inactive
9 | C#CCN(C)[C@H](C)Cc1ccccc1 | inactive | inactive | inactive | inactive | inactive | inactive | inactive | inactive | – | – | – | – | inactive | inactive | inactive | inactive | – | inactive
10 | Cc1cc(C)cc(C)c1 | inactive | inactive | inactive | inactive | inactive | inactive | inactive | inactive | inactive | inactive | – | inactive | inactive | inactive | inactive | – | inactive | inactive
11 | C[C@]12CC[C@H](O)CC1=CC[C@@H]1[C@@H]2CC[C@]2(C)C(=O)CC[C@@H]12 | inactive | inactive | inactive | inactive | inactive | inactive | inactive | – | – | – | – | – | – | – | – | inactive | inactive | inactive
12 | O=c1nc(O)n(Cl)c(=O)n1Cl | inactive | inactive | inactive | inactive | inactive | inactive | inactive | inactive | – | inactive | inactive | inactive | inactive | inactive | inactive | inactive | inactive | inactive
13 | O=C(O)CF | inactive | inactive | inactive | inactive | inactive | inactive | inactive | – | inactive | – | – | inactive | inactive | inactive | inactive | – | inactive | inactive
14 | O=C(NC(=O)c1c(F)cccc1F)Nc1ccc(Cl)cc1 | inactive | inactive | inactive | inactive | inactive | inactive | inactive | inactive | – | inactive | inactive | inactive | inactive | inactive | inactive | inactive | inactive | inactive
15 | Clc1ccccc1-c1nnc(-c2ccccc2Cl)nn1 | inactive | 19.2 µM (active) and 5.43 µM (active) | inactive | inactive | inactive | inactive | inactive | inactive | – | inactive | inactive | inactive | inactive | inactive | inactive | inactive | inactive | inactive
16 | CCCCNC(=O)n1c(NC(=O)OC)nc2ccccc21 | inactive | 54.2 µM (active) | inactive | inactive | inactive | inactive | inactive | – | inactive | inactive | inactive | inactive | inactive | inactive | inactive | inactive | inactive | inactive
